Compound activity as filed in PubChem.
D2 PAM-1: Beta-Arrestin HTS for Positive Allosteric Modulators of the Human D2 Dopamine Receptor: Potentiators. D(2) dopamine receptor (Homo sapiens), P14416. DiscoveRx D2 beta-arrestin cells, luminescence, 90 min; 100% = 57 uM dopamine signal. potentiation, % (test concentration not listed). 360,000 compounds, 0.23% hits. AID 624464, 2012; in the data active = potentiation above about 50%
Target sequence (P14416 whole entry, looked up): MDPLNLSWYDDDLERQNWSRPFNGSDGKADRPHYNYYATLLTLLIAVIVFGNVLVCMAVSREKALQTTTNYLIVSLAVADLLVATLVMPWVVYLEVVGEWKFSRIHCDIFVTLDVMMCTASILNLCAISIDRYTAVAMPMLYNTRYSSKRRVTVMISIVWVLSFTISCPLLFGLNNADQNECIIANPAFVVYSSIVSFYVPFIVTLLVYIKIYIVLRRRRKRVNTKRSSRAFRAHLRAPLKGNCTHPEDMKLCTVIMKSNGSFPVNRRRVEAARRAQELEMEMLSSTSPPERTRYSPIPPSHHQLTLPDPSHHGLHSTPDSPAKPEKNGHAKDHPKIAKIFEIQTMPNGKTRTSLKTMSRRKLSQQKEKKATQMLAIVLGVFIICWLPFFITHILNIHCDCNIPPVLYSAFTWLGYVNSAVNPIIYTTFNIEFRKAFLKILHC
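PathHunter D2 cells, attached overnight at 37 deg C, received compound in DMSO plus dopamine at EC20 (50 nM final) for 90 min at 37 deg C. Beta-arrestin recruitment was read as luminescence after 1 h with detection reagent at ambient temperature.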
D2 ag-1: Beta-Arrestin HTS for Positive Allosteric Modulators of the Human D2 Dopamine Receptor: Agonists; DiscoveRx PathHunter D2 beta-arrestin, luminescence, 90 min; 100% = 57 uM dopamine signal; activation, % (test concentration not listed); 360,000 compounds, 0.084% hits; AID 624465, 2012; in the data active = activation above about 40%
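DiscoveRx PathHunter D2 beta-arrestin cells (2,100/well) attached overnight, then compound-stimulated 90 min at 37 C in HBSS/10 mM HEPES/0.1% Tween-20 buffer; beta-galactosidase complementation read by luminescence after 1 h at ambient temperature. Dopamine 57 uM final (EC100) as control.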
D2 ag-2: HTS Assay for Allosteric Agonists of the Human D2 Dopamine Receptor: Primary Screen for Agonists | D(2) dopamine receptor (Homo sapiens), P14416 | HEK293 T-REx D2 cells, calcium flux agonist mode | activation, % at 2 µM | 340,000 compounds, 0.53% hits | AID 485358, 2010;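 active = activation over 3 SD above normal in the single-dose calcium agonist read, cut at about 30% in these data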
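In this primary screen, compounds producing a positive calcium signal within 180 s of addition to tetracycline-induced, force-coupled HEK293 Trex D2 cells are flagged; cells are dye-loaded with a no-wash calcium kit beforehand.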
D2 PAM-2: HTS Assay for Positive Allosteric Modulators of the Human D2 Dopamine Receptor: Primary Screen for Potentiators | D(2) dopamine receptor (Homo sapiens), P14416 | 340,000 compounds, 0.34% hits | potentiation, % at 10 µM | HEK293 T-REx D2, calcium flux, EC20 dopamine potentiation;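 active = potentiation over 3 SD above the plate norm, cut at about 30% in these data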
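Tetracycline-induced HEK293 T-REx cells force-coupled to calcium signalling expressed D2; compounds were pin-added after a 10 s baseline, read kinetically 180 s, then an EC20 dopamine challenge followed with a further 180 s calcium read.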
D2 antagonist: HTS Assay for Allosteric Antagonists of the Human D2 Dopamine Receptor: Primary Screen for Antagonists. 340,000 compounds, 2% hits. HEK293 TREx D2 cells, calcium flux, dopamine EC80. inhibition, % at 10 µM; in the data active = inhibition above about 30%; inactive = below that, where a call was filed
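Dopamine at EC80 is the agonist stimulus; test compounds precede it by 180 s. Calcium flux read kinetically in a force-coupled, inducible HEK293 T-REx D2 cell line.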
Numbers stand for hits; 0 = inactive; ? = inconclusive; - = no result given. This is a sample that favours compounds with a hit; in the whole collection about 2.4% have one here.

SMILES | D2 PAM-1 | D2 ag-1 | D2 ag-2 | D2 PAM-2 | D2 antagonist
CC(C)OC(=O)c1cc2c(ccn2C)n1CC(=O)N1CCC(Cc2ccccc2)CC1 | 0 | 0 | 0 | 105 | 0
CC(C)c1nc2ccc(NC(=O)C34CC5CC(CC(C5)C3)C4)cc2[nH]1 | 0 | 0 | 0 | 0 | 33
CC(C)(CO)N=C1NS(=O)(=O)c2cc([N+](=O)[O-])ccc21 | 90 | ? | 0 | 0 | 0
CCN(CC)S(=O)(=O)c1ccc(NC(=O)c2ccc(CN3CCOCC3)cc2)cc1 | 0 | 0 | 0 | 30 | 0
COc1ccc(/C=N/Nc2nnc(-c3ncc[nH]3)c3ccccc23)cc1 | 0 | 0 | 0 | 0 | 47
Cc1cc(C)c(NC(=O)C2CCN(c3nc4ccccc4n4cccc34)CC2)c(C)c1 | - | - | 0 | 0 | -
COc1ccc(-n2nnnc2SCC(=O)NCCc2ccccc2)cc1 | - | - | 0 | 0 | -
CCOP(=O)(OCC)c1nc(-c2ccc(Br)cc2)oc1N1CCCCC1 | 0 | 0 | - | - | -
O=C(c1cccc([N+](=O)[O-])c1)N1c2nc(-c3ccco3)nn2C2(CCCCC2)[C@@H]2CCCC[C@@H]21 | - | - | 0 | 0 | -
Cc1ccc(NC(=O)c2nnn(-c3ccc4c(c3)OCCO4)c2N)cc1 | 0 | 0 | 0 | 0 | 60
O=C(c1ccc2c(c1)CCN2S(=O)(=O)c1ccc(Cl)cc1)N1CCN(c2ccccc2F)CC1 | - | - | 0 | 0 | -
COc1ccccc1N1CCN(C(=O)c2ccoc2C)CC1 | 0 | 0 | 0 | 0 | 35.0
COc1cc(CO)ccc1Oc1nnnn1-c1ccc(C(N)=O)cc1 | 0 | 0 | 0 | 0 | 31
Nc1nc(NCCc2ccccc2)nc(NCc2ccccc2)c1[N+](=O)[O-] | 0 | 0 | 0 | 0 | 45
Nc1nc(NC(=O)/C=C\C(=O)O)nn1-c1ccccc1 | 0 | 0 | 0 | 0 | 36
O=C(c1cc(Br)ccc1OC(F)F)N1CCN2CCCC2C1 (centres undefined) | 0 | 0 | 0 | 0 | 32.8
Cc1cccc(NC(=O)C(c2ccccc2)N2Cc3ccccc3C2=O)c1C (centres undefined) | - | - | 0 | 0 | -
O=C(CCc1nc(-c2ccccc2)no1)Nc1cccnc1 | 0 | 0 | 0 | 0 | 58
Cn1c(CC(=O)Nc2ccc(Cl)c(Cl)c2)nnc1SCC(=O)Nc1nccs1 | 0 | 0 | 0 | 0 | 0
O=C1C(=NO)CCc2ccccc21 | 80 | ? | - | - | -
CCOCCc1nn2c(=O)cc(COC(=O)c3ccc4c(c3)OCO4)nc2s1 | - | - | 0 | 0 | -
CCCN1C(=O)C2(c3ccccc31)c1c(oc3ccccc3c1=O)C(=O)N2CCCOC(C)C (centres undefined) | - | - | 0 | 0 | -
OCCN(Cc1ccccn1)Cc1ccccn1 | 0 | 0 | - | - | -
O=C(O)c1cn(-c2ccccc2)nc1-c1cccnc1 | 0 | 0 | 0 | 0 | 0
Cc1nc(SCC(=O)Nc2cccc(Cl)c2)n[nH]1 | 0 | 0 | 0 | 30 | 0
SMILES | D2 PAM-1 | D2 ag-1 | D2 ag-2 | D2 PAM-2 | D2 antagonist
CCN1C(=O)CSc2ccc(C(=O)NCc3ccccc3)cc21 | 0 | 0 | 0 | 0 | 0
CC(=O)c1ccc(OCCCOc2cccc3cccnc23)cc1 | 0 | 0 | 0 | 0 | 0
Cc1nn(CC(=O)Nc2ccc(Br)cc2F)c(=O)c2cccn12 | 0 | 0 | 0 | 0 | 47
COc1ccc(C(=O)c2oc3ccccc3c2NC(=O)COc2c(C)cc(C)cc2C)cc1 | - | - | 0 | 0 | -
CCc1cc2c(cc3c(=O)n(CC(=O)NC(C)C)nc(CC)n32)s1 | - | - | 0 | 0 | -
Cc1ccccc1OCC(=O)OCC(=O)Nc1ccc(Cl)cn1 | 0 | 0 | 0 | 0 | 31
N#C/C(=C/c1ccncc1)c1nc2ccccc2s1 | 0 | 0 | 30 | 0 | 0
CC(C)N1CCc2c(sc(NC(=O)CCS(=O)(=O)c3ccccc3)c2C#N)C1 | 0 | 0 | 0 | 0 | 33.7
COC(=O)c1cc(C)nc2c1c(=O)nc(SCc1cccc(C(F)(F)F)c1)n2C1CC1 | - | - | 0 | - | -
CS(=O)(=O)N1CCC(C(=O)Nc2ccc(OCc3ccccc3)cc2)CC1 | 0 | 0 | 0 | 0 | 45.5
CCOC(=O)C1CCCN(C(=O)c2ccc(NC(=O)c3nsc4ccccc34)cc2)C1 (centres undefined) | - | - | 0 | 0 | -
CCn1c(=O)c2sccc2n2c(CCCC(=O)N3CCN(c4ccc(F)cc4)CC3)nnc12 | - | - | 0 | 0 | -
COc1ccc(/C=C(/NC(=O)c2cccc([N+](=O)[O-])c2)C(=O)O)cc1OC | 0 | 0 | 0 | 0 | 56
CC(=O)c1ccc(NC(=O)CNC2CCCCC2)cc1 | 0 | 0 | 0 | 0 | 0
O=C(COC(=O)C1(c2ccccc2)CC1)N1CCN(c2ccc(F)cc2)CC1 | 0 | 0 | 0 | 0 | 35
CC(C)N(Cc1nc(-c2ccccc2)no1)C(=O)CCCN1C(=O)c2ccccc2C1=O | 0 | 0 | 0 | 35.3 | 0
COc1ccc(NC(=O)C2CCCN2S(=O)(=O)c2ccc3c(c2)CCCC(=O)N3)cc1Cl (centres undefined) | - | - | 0 | 0 | -
O=S(=O)(NCCc1ccc(F)cc1)c1cc(C(F)(F)F)ccc1Br | - | 0 | - | - | -
CCOC(=O)Cc1c(C)nc2c(-c3ccccc3)c(-c3ccccc3)[nH]n2c1=O | 0 | 0 | 0 | 0 | 0
CCn1cnc2c(=O)oc3ccc(S(=O)(=O)Nc4ccc(OC)cc4)cc3c21 | - | - | 0 | 0 | -
CCOC(=O)CSc1nnc(NC(=O)c2cc([N+](=O)[O-])cc([N+](=O)[O-])c2)s1 | 63 | 0 | 0 | 0 | 0
CCCN(CCC)CCNC(=O)C1CCN(S(=O)(=O)c2cccc3nsnc23)CC1 | 0 | 0 | 0 | 0 | 37
COc1ccc(OC)c(NC(=O)CN2c3cccc4cccc(c34)S2(=O)=O)c1 | 0 | 0 | - | - | -
